Source: PubChem BioAssay (NCI)
About 83,000 compounds went through this panel and 20% of them were active in at least one assay; those are over-represented in the sample as a whole.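 Assay: single dose, 48 h. Readout: percent growth (0 = no net growth; negative = cell death). Active: <10.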 Values without a mark were called inactive. Active and inactive are the calls of the source.

system: KM12 colon; test: NCI-60 one-dose screen, 48 h (100 = growth as untreated, 0 = no growth, -100 = all killed); settings: 10 µM unless noted

Structure (SMILES)	growth
CC(C)c1c(C(=O)Nc2ccccc2)c(-c2ccccc2)c(-c2ccc(F)cc2)n1CC[C@@H]1CC=CC(=O)O1	-60.7% (active)
COc1ccc2nc3cc(Cl)ccc3c(N3CCN(c4ccnc(N5CCN(C)CC5)n4)CC3)c2c1	36%
COc1cc(NCCCCN=C(N)NC(N)=NC(C)C)c2ncccc2c1	20.1%
CS(=O)CCCCCN=C=S (centres undefined)	-12.6% (active)
O=C(CO[N+](=O)[O-])Nc1ccc(C(=O)/C=C/c2ccc3c(c2)OCO3)cc1	35.9%
O=C(CCN1CCOCC1)Nc1ccc(Cn2nnc3c2C(=O)c2nnn(Cc4ccc(NC(=O)CCN5CCOCC5)cc4)c2C3=O)cc1	43%
O=C1Nc2ccccc2/C1=C/C(=N/c1nnc(-c2ccc(Cl)cc2)s1)c1ccccc1	66.4%
Cc1ccc(SCN2CCN(c3cccc(Cl)c3)CC2)cc1	104%
COc1ccccc1N1CCN(CCn2c(=O)c3c(c4ccccc4n3C)n(C)c2=O)CC1	103%
CS(=O)(CCCCN=C=S)=NC(=O)c1c(F)c(F)c(F)c(F)c1F (centres undefined)	54.2%
O=C(Cn1cc(CN2C(=O)c3ccccc3S2(=O)=O)nn1)Nc1ccc([N+](=O)[O-])cc1Cl	93.8%
c1ccc(-c2nc(N3CCOCC3)c3c4c(sc3n2)CCCCC4)nc1	64.7%
O=[N+]([O-])c1c(F)cccc1Nc1cccc(F)c1	115%
CC1(C)CC(=O)C(c2c(-c3ccccc3)[nH]c3[nH]c(=S)[nH]c(=O)c23)=C(O)C1	118%
O=C([C@@H](COCc1ccccc1)N1C(=O)[C@@H](N2C(=O)OC[C@@H]2c2ccccc2)[C@H]1/C=C/c1ccccc1)N1CCC(CCN2CCCCC2)CC1	97.1%
COc1cc(/C=N\NC(=O)CN2CCN(c3cc4c(cc3F)c(=O)c(C(=O)N/N=C/c3ccc(O)c(OC)c3)cn4C3CC3)CC2)ccc1O	20.5%
CC/C=C\C[C@H](O)C/C=C1/C(=O)C=C[C@@H]1C/C=C\CCCC(N)=O	-38.7% (active)
ClC1=C2NC=NC2n2c(nnc2-c2ccc(Cl)cc2)N1 (centres undefined)	99.6%
COc1ccc(C(=O)c2sc3nc(-c4ccccc4OC)ccc3c2N)cc1OC	46.1%
CCN1CCN(Cc2ccc(NC(=O)Nc3nc4ccc(Oc5ccnc(C(=O)NC)c5)cc4s3)cc2C(F)(F)F)CC1	-61.6% (active)
COc1ccc2nc3cc(Cl)ccc3c(N3CCN(c4nccc(NCc5ccccc5)n4)CC3)c2c1	77%
C=C1CCC2C3(C)COC(c4ccc(SC)cc4)OC3CCC2(C)C1C/C=C1/C(=O)OCC1O (centres undefined)	44.3%
O=c1[nH]c(-c2ccccn2)nc2sc3c(c12)CCCCC3	39.4%
COc1ccc(C/C(C)=C(\c2ccc(Cl)cc2)c2ccc(OCCN3CCCCCC3)cc2)cc1	73.9%
